Assay results reported in PubChem BioAssay (Tox21).
Results filed as inconclusive are left out. Where a call stands in place of a potency, no number is given. Activity calls are given as the source filed them. Unless noted, calls follow the shape of the dose curve; as a rule, active = well fitted curve in the direction sought with a large enough effect in the repeat runs; inconclusive = weak or mixed curves; inactive = no such curve, though single readings can be large; an effect the other way counts as inactive or inconclusive.

Assays:
[1] = qHTS assay to identify small molecule antagonists of the glucocorticoid receptor (GR) signaling pathway - cell viability counter screen (AID 720693); also: nearly all actives have a fitted effect of over 55% in size
[2] = qHTS assay for identifying genotoxic compounds that show differential cytotoxicity against isogenic chicken DT40 cell lines with known DNA damage response pathways - wild type cell line (AID 743012); also: nearly all actives have a fitted effect of over 60% in size; also: potency is read from the fitted curve at half-maximal effect
Method in brief: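 Endpoint: CellTiter-Glo luminescence, 30 min RT. Cells: wild type DT40, 300/well. Exposure: compounds in DMSO, 40 h, 37 C/5% CO2, after ~0.5 h pre-incubation.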

[3] = qHTS assay for identifying genotoxic compounds that show differential cytotoxicity against isogenic chicken DT40 cell lines with known DNA damage response pathways - Rev3 mutant cell line (AID 743014); also: nearly all actives have a fitted effect of over 55% in size
[4] = qHTS assay to identify small molecule antagonists of the androgen receptor (AR) signaling pathway - cell viability counter screen (AID 743033; also: nearly all actives have a fitted effect of over 45% in size)
[5] = qHTS assay to identify small molecule antagonists of the androgen receptor (AR) signaling pathway using the MDA cell line - cell viability counter screen (AID 743041; also: nearly all actives have a fitted effect of over 45% in size)
Method in brief: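 In this qHTS counter assay, fluorescence intensity after CellTiter-Fluor addition indicated viability of MDA-kb2 AR-luc cells given compounds and R1881 for 16 h at 37C.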

[6] = qHTS assay to identify small molecule antagonists of the thyroid receptor (TR) signaling pathway - cell viability counter screen (AID 743064); also: nearly all actives have a fitted effect of over 50% in size
Method in brief: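 Same-well viability check: GH3.TRE-Luc cells stimulated with 1 nM T3 alongside test compound for 23.5 h, followed by CellTiter-Fluor fluorescence.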

[7] = qHTS assay to identify small molecule antagonists of the thyroid receptor (TR) signaling pathway (AID 743065); also: series mostly up to about 70 µM; nearly all actives have a fitted effect of over 55% in size
Method in brief: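 GH3.TRE-Luc rat pituitary cells carrying two TR response elements driving luciferase were plated for 4 h, given compound plus 1 nM T3 (final), and incubated 23.5 h at 37 C. ONE-Glo luminescence measured reporter inhibition; CellTiter-Fluor fluorescence tracked cytotoxicity.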

[8] = system: thyroid hormone receptor (rat, GH3 cells); assay: qHTS assay to identify small molecule agonists of the thyroid receptor (TR) signaling pathway (AID 743066; calls by dose curve)
[9] = qHTS assay to identify small molecule antagonists of the estrogen receptor alpha (ER-alpha) signaling pathway - cell viability counter screen (AID 743074; calls by dose curve;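 also: HEK293 cells carrying ER-alpha-UAS-bla reporter stimulated with 17beta-estradiol; nearly all actives have a fitted effect of over 45% in size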)
[10] = qHTS assay to identify small molecule antagonists of the estrogen receptor alpha (ER-alpha) signaling pathway using the BG1 cell line - cell viability counter screen (AID 743081);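 also: compound given together with 17beta-estradiol as the ER stimulus; series mostly up to about 70 µM; nearly all actives have a fitted effect of over 45% in size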
Aromatase (Homo sapiens) = Aromatase (Homo sapiens) (UniProt P11511); assay: qHTS assay to identify aromatase inhibitors (AID 743083); also: series mostly up to about 70 µM; nearly all actives have a fitted effect of over 55% in size
Aromatase (Homo sapiens), sequence (P11511 whole entry, looked up): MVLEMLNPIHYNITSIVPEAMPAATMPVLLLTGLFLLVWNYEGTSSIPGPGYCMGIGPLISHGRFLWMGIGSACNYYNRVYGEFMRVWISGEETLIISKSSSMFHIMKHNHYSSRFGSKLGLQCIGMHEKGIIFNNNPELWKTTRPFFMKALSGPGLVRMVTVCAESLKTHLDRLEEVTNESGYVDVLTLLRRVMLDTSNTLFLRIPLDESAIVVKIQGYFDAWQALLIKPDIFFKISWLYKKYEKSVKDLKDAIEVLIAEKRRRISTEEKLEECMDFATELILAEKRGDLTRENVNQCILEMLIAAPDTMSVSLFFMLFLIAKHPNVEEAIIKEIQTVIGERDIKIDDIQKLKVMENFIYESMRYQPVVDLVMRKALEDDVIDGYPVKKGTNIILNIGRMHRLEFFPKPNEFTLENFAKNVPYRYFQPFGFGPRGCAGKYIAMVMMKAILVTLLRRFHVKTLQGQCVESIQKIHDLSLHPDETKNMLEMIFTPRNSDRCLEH

[11] = target: Estrogen receptor (Homo sapiens) (UniProt P03372); assay: qHTS assay to identify small molecule antagonists of the estrogen receptor alpha (ER-alpha) signaling pathway (AID 743069; active = well fitted curve in the direction sought with a large enough effect in the signal ratio in the repeat runs, not every such curve was filed as active; the % refers to the signal ratio)
Estrogen receptor (Homo sapiens), sequence (P03372 whole entry, looked up): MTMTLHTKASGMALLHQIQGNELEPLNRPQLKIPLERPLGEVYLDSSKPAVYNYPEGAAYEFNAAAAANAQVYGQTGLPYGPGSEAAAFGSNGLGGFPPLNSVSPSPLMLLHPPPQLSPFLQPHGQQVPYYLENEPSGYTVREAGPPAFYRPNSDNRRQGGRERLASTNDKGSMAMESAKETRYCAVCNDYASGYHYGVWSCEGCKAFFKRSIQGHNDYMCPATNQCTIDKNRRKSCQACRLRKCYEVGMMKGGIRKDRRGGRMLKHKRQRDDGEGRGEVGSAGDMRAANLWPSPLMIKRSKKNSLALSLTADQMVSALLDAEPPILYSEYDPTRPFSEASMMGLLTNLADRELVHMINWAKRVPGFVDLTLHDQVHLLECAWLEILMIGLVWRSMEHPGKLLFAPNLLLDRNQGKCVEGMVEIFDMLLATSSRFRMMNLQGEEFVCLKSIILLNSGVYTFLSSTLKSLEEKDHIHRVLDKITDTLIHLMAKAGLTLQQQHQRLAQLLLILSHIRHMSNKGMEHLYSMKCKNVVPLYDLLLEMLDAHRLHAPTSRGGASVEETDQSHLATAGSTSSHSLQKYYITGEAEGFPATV
Method in brief: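 A 17beta-estradiol challenge was applied right after compound transfer to ER-alpha-UAS-bla HEK293 cells previously kept in charcoal-stripped serum. Plates stood 18 hr at 37C and 5% CO2; fluorescence was read following 2 hr FRET substrate loading at room temperature.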

[12] = target: Estrogen receptor (Homo sapiens) (UniProt P03372); assay: qHTS assay to identify small molecule agonists of the estrogen receptor alpha (ER-alpha) signaling pathway (AID 743075; calls by dose curve;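 also: HEK293 GripTite cells with ER-alpha and UAS-driven beta-lactamase reporter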)
[13] = target: Estrogen receptor (Homo sapiens) (UniProt P03372); assay: qHTS assay to identify small molecule agonists of the estrogen receptor alpha (ER-alpha) signaling pathway using the BG1 cell line (AID 743079); also: nearly all actives have a fitted effect of over 20% in size
[14] = qHTS assay to identify small molecule antagonists of the estrogen receptor alpha (ER-alpha) signaling pathway using the BG1 cell line (AID 743080; calls by dose curve;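 also: BG1 cells stimulated with 17beta-estradiol alongside compound; series mostly up to about 70 µM; nearly all actives have a fitted effect of over 25% in size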)
Method in brief: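 BG1-Luc-4E2 cells (endogenous full-length ER-alpha, 4xERE luciferase) hormone-starved 5 days in charcoal-stripped FBS, plated 4,000/well for 24 h, then compound plus 17beta-estradiol for 21.5 h at 37 C; ONE-Glo luminescence read.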

[15] = qHTS assay for identifying genotoxic compounds that show differential cytotoxicity against isogenic chicken DT40 cell lines with known DNA damage response pathways - Rad54/Ku70 mutant cell line (AID 743015); also: nearly all actives have a fitted effect of over 60% in size; also: potency is read from the fitted curve at half-maximal effect
[16] = target: Androgen receptor (Homo sapiens) (UniProt P10275); assay: qHTS assay to identify small molecule antagonists of the androgen receptor (AR) signaling pathway (AID 743035; active = well fitted inhibition curve with a large enough effect in the signal ratio in the repeat runs, not every such curve was filed as active; the % refers to the signal ratio)
Androgen receptor (Homo sapiens), sequence (P10275 whole entry, looked up): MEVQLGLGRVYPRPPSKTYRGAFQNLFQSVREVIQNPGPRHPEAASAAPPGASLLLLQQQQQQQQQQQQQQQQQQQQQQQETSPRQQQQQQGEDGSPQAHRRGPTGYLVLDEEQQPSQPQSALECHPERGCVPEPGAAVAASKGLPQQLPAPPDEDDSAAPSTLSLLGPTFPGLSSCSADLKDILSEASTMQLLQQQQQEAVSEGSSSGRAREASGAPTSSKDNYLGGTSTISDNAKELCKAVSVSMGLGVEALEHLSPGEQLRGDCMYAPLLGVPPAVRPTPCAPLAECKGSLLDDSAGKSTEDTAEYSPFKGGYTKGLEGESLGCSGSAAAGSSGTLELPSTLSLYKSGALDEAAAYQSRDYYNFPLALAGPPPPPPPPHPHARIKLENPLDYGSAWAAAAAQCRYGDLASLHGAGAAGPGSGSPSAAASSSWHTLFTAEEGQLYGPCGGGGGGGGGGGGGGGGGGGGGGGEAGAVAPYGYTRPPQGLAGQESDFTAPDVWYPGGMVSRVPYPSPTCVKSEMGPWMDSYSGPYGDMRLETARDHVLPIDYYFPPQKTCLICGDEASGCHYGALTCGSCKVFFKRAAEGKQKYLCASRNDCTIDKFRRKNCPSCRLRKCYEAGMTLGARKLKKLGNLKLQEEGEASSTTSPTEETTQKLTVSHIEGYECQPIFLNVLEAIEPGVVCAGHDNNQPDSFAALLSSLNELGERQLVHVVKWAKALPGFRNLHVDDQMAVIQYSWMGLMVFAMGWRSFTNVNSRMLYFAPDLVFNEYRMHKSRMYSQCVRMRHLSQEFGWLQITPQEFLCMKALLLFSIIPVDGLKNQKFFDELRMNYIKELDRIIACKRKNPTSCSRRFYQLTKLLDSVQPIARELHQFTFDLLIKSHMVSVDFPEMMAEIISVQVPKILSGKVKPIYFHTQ
Method in brief: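 R1881 agonist challenge of a HEK293 UAS-beta-lactamase AR reporter line in the presence of compound (16 h, 37C); signal taken as FRET fluorescence after 2 h with LiveBLAzer B/G substrate at room temperature.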

[17] = target: Androgen receptor (Homo sapiens) (UniProt P10275); assay: qHTS assay to identify small molecule agonists of the androgen receptor (AR) signaling pathway using the MDA cell line (AID 743040; also: nearly all actives have a fitted effect of over 20% in size)
Method in brief: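 Cell-based luciferase reporter: MDA-kb2, MMTV promoter (AR + GR response elements). 16 h compound exposure at 37C; ONE-Glo, 30 min RT, luminescence.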

[18] = target: Androgen receptor (Homo sapiens) (UniProt P10275); assay: qHTS assay to identify small molecule antagonists of the androgen receptor (AR) signaling pathway using the MDA cell line (AID 743042; also: nearly all actives have a fitted effect of over 55% in size)
Method in brief: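 MDA-kb2 cells (human breast carcinoma, stably carrying an MMTV-luciferase reporter responsive to AR and GR) were plated at 3,000 cells/well and preincubated 5 hr at 37C, then given compound plus R1881 agonist for 16 h. ONE-Glo luminescence was read.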

Compound | Potency [1] | Potency [2] | Potency [3] | outcome [4] | outcome [5] | Potency [6] | Potency [7] | Potency [8] | Potency [9] | outcome [10] | outcome (Aromatase (Homo sapiens)) | Potency [11] | Potency [12] | Potency [13] | outcome [14] | Potency [15] | Potency [16] | outcome [17] | outcome [18]
NS(=O)(=O)c1cc2c(cc1Cl)NC(CC1CCCC1)NS2(=O)=O (stereo not drawn) | inactive | inactive | inactive | inactive | inactive | inactive | inactive | inactive | inactive | inactive | inactive |  |  |  |  |  |  |  | 
Cc1c(C(C)C)c(=O)n(-c2ccccc2)n1C | inactive | inactive | inactive | inactive | inactive | inactive | inactive | inactive | inactive | inactive | inactive | inactive | inactive | inactive |  |  |  |  | 
F[Si-2](F)(F)(F)(F)F | inactive | inactive | inactive | inactive | inactive | inactive | inactive | inactive | inactive | inactive | inactive | inactive | inactive | inactive | inactive |  |  |  | 
CC(C)COC(=O)CC(C(=O)OCC(C)C)S(=O)(=O)O (stereo not drawn) | inactive | inactive | inactive | inactive | inactive | inactive | inactive | inactive | inactive | inactive | inactive | inactive | inactive | inactive | inactive |  |  |  | 
CC1(N)CCC(C(C)(C)N)CC1 (stereo not drawn) | inactive | inactive | inactive | inactive | inactive |  | inactive | inactive | inactive | inactive | inactive |  |  |  |  | inactive |  |  | 
CC(C)CCCC(C)CC=O (stereo not drawn) | inactive | inactive | inactive | inactive | inactive | inactive | inactive | inactive | inactive | inactive | inactive | inactive | inactive | inactive |  |  |  |  | 
Oc1ccccc1Cc1ccccc1O | inactive | inactive | inactive | inactive | inactive | inactive |  | inactive |  | inactive | inactive |  |  | inactive |  |  |  |  | 
Cc1ncc([N+](=O)[O-])n1CC(O)CCl (stereo not drawn) | inactive | inactive |  | inactive | inactive | inactive | inactive | inactive | inactive | inactive | inactive |  |  |  |  | inactive | inactive | inactive | inactive
CCCCCCCC/C=C\CCCCCCCC(=O)OC[C@@H](O)[C@H]1OC[C@H](O)[C@H]1O | inactive | inactive |  | inactive | inactive | inactive | inactive | inactive | inactive | inactive | inactive | inactive | inactive | inactive |  | inactive |  |  | 
CCC(C)N (stereo not drawn) | inactive | inactive |  | inactive | inactive | inactive | inactive | inactive | inactive | inactive | inactive | inactive | inactive | inactive |  | inactive |  |  | 
CC(C)(C)NCCO | inactive | inactive |  | inactive | inactive | inactive | inactive | inactive | inactive | inactive | inactive | inactive | inactive | inactive | inactive | inactive |  |  | 
COc1cc2c3cc1Oc1cc(ccc1O)C[C@@H]1c4c(cc(OC)c(O)c4Oc4ccc(cc4)C[C@@H]3N(C)CC2)CC[N+]1(C)C | inactive | inactive |  | inactive | inactive | inactive | inactive | inactive | inactive | inactive | inactive |  |  |  |  | inactive |  |  | 
CC(C)CCCCCCOC(=O)C1CCCCC1C(=O)OCCCCCCC(C)C (stereo not drawn) | inactive | inactive |  | inactive | inactive | inactive | inactive | inactive | inactive | inactive | inactive |  | inactive | inactive | inactive | inactive |  |  | 
Cc1ccccc1C | inactive | inactive | inactive | inactive | inactive |  |  |  | inactive | inactive | inactive | inactive | inactive | inactive |  |  |  |  | 
CCC(CO)CO | inactive | inactive |  | inactive | inactive | inactive | inactive | inactive | inactive | inactive | inactive | inactive | inactive | inactive | inactive | inactive |  |  | 
O=C(Nc1cccc(C2=NCCN2)c1)Nc1cccc(C2=NCCN2)c1 | inactive | 11.9 µM (active) |  | inactive | inactive | inactive |  |  | inactive | inactive | inactive | inactive | inactive |  | inactive | 18.8 µM (active) |  |  | 
CCCCCCCCOC(C)=O | inactive | inactive |  | inactive | inactive | inactive | inactive | inactive | inactive | inactive | inactive | inactive | inactive | inactive | inactive | inactive |  |  | 
Cc1cc(C)cc([N+](=O)[O-])c1 | inactive | inactive |  | inactive | inactive | inactive | inactive | inactive | inactive | inactive | inactive | inactive | inactive | inactive | inactive | inactive |  |  | 
C[Si]1(C)N[Si](C)(C)N[Si](C)(C)N1 | inactive | inactive |  | inactive | inactive | inactive | inactive | inactive | inactive | inactive | inactive | inactive | inactive | inactive | inactive | inactive |  |  | 
CC1=CC[C@H](CC=O)C1(C)C | inactive | inactive |  | inactive | inactive | inactive | inactive | inactive | inactive | inactive | inactive | inactive | inactive | inactive |  | inactive |  |  | 
Nc1cc(Cl)cc(S(=O)(=O)O)c1O | inactive | inactive |  | inactive | inactive | inactive | inactive | inactive | inactive | inactive | inactive | inactive | inactive | inactive |  | inactive |  |  | 
